Columns and labels:
[1] = tested on: Epidermal growth factor receptor (Homo sapiens), P00533 [T790M]; conditions: at 1 µM
[2] = tested on: Epidermal growth factor receptor (Homo sapiens), P00533 [L858R,T790M]; conditions: at 0.1 µM
[3] = tested on: Epidermal growth factor receptor (Homo sapiens), P00533 [L858R,T790M]; conditions: at 1 µM
[4] = biological target: Ephrin type-A receptor 2 (Homo sapiens) (UniProt P29317); conditions: at 0.1 µM
[5] = biological target: Ephrin type-A receptor 2 (Homo sapiens) (UniProt P29317); conditions: at 1 µM
[6] = biological target: T1, Ephrin type-A receptor 3 (Homo sapiens) (UniProt P29320); conditions: at 0.1 µM
T1 sequence (whole entry): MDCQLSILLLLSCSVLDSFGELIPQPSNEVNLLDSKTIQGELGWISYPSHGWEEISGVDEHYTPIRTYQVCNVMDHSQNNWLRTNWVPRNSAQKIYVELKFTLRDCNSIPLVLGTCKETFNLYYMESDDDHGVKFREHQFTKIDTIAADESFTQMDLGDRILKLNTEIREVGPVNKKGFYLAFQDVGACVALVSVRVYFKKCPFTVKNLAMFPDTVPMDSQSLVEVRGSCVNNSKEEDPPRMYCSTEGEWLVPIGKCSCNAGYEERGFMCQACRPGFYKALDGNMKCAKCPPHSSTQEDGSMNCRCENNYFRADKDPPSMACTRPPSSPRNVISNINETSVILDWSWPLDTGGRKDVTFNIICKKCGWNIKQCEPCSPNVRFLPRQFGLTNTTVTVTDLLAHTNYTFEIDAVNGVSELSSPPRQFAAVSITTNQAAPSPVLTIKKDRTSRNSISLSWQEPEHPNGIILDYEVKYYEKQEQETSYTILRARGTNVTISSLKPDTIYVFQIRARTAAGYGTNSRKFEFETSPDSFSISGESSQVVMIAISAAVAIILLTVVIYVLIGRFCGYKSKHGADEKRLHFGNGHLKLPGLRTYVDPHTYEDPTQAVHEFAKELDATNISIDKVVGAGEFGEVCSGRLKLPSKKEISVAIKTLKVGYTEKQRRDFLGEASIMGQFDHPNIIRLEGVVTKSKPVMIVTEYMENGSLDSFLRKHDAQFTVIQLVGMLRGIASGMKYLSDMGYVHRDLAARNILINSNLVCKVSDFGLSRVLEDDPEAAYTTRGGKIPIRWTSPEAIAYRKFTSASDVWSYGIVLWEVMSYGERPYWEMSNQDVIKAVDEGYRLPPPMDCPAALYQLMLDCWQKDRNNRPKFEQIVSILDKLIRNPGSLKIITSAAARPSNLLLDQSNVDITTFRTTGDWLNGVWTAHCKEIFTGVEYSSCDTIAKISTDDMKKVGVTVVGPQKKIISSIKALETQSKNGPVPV

[7] = biological target: T1, Ephrin type-A receptor 3 (Homo sapiens); conditions: at 1 µM
[8] = biological target: Ephrin type-A receptor 4 (Homo sapiens) (UniProt P54764); conditions: at 0.1 µM
[9] = biological target: Ephrin type-A receptor 4 (Homo sapiens) (UniProt P54764); conditions: at 1 µM
[10] = biological target: T2, Ephrin type-B receptor 2 (Homo sapiens) (UniProt P29323); conditions: at 0.1 µM
T2 sequence (whole entry): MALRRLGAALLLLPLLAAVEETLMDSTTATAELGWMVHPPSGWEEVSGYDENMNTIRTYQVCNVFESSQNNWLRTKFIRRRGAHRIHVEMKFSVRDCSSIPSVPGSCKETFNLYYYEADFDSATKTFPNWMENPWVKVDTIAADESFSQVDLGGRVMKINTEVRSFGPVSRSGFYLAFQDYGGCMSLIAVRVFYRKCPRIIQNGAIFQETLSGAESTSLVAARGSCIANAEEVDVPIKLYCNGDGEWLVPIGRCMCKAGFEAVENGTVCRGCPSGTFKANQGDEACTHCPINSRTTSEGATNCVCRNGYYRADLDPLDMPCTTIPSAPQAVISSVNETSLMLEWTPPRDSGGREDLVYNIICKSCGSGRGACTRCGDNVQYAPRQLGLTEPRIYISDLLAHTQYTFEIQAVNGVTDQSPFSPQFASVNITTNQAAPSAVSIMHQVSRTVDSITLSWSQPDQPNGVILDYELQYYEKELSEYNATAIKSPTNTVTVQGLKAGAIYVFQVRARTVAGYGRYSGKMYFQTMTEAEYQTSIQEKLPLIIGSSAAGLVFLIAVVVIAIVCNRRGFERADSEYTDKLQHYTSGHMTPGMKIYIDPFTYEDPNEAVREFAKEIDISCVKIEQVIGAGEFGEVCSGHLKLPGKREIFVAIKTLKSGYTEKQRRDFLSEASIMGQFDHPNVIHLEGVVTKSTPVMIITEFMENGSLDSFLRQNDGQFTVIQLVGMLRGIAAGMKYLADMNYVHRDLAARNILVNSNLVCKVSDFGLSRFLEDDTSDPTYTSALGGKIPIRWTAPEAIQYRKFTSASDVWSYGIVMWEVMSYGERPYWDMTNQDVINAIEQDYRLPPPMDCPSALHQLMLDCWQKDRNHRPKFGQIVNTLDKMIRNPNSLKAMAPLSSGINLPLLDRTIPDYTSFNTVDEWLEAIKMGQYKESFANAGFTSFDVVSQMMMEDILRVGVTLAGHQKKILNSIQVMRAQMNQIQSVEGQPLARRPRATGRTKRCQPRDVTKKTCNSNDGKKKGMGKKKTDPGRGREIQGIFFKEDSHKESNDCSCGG

[11] = biological target: T2, Ephrin type-B receptor 2 (Homo sapiens); conditions: at 1 µM
[12] = biological target: T3, Ephrin type-B receptor 3 (Homo sapiens) (UniProt P54753); conditions: at 0.1 µM
T3 sequence (whole entry): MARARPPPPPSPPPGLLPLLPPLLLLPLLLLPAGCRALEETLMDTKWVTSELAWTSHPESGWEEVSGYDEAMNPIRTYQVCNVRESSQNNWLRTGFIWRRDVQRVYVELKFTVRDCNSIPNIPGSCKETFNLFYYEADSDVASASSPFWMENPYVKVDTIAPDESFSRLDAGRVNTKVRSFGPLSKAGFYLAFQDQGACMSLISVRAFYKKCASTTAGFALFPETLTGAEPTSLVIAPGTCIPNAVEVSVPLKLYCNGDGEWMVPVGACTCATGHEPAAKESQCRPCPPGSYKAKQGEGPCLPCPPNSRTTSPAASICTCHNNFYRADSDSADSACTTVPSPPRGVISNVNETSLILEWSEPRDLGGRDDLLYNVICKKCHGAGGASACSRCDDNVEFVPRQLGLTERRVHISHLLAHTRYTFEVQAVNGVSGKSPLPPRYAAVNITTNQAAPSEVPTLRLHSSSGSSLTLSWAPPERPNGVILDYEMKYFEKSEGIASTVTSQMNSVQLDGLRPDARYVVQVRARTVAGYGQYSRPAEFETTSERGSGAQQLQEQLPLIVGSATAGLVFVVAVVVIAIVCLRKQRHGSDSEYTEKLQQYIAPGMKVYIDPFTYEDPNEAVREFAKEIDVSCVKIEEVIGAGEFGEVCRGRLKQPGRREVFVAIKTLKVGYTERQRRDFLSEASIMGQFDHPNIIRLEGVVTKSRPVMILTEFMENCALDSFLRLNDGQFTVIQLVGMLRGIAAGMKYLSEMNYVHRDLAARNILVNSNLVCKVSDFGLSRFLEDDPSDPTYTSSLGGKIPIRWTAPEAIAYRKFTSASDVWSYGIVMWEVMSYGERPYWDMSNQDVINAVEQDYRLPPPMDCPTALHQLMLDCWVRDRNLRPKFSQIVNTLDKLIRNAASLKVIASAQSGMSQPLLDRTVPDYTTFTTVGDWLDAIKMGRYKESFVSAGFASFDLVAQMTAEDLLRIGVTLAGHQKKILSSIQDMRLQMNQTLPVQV

[13] = biological target: T3, Ephrin type-B receptor 3 (Homo sapiens); conditions: at 1 µM
[14] = biological target: T4, Ephrin type-B receptor 4 (Homo sapiens) (UniProt P54760); conditions: at 0.1 µM
T4 sequence (whole entry): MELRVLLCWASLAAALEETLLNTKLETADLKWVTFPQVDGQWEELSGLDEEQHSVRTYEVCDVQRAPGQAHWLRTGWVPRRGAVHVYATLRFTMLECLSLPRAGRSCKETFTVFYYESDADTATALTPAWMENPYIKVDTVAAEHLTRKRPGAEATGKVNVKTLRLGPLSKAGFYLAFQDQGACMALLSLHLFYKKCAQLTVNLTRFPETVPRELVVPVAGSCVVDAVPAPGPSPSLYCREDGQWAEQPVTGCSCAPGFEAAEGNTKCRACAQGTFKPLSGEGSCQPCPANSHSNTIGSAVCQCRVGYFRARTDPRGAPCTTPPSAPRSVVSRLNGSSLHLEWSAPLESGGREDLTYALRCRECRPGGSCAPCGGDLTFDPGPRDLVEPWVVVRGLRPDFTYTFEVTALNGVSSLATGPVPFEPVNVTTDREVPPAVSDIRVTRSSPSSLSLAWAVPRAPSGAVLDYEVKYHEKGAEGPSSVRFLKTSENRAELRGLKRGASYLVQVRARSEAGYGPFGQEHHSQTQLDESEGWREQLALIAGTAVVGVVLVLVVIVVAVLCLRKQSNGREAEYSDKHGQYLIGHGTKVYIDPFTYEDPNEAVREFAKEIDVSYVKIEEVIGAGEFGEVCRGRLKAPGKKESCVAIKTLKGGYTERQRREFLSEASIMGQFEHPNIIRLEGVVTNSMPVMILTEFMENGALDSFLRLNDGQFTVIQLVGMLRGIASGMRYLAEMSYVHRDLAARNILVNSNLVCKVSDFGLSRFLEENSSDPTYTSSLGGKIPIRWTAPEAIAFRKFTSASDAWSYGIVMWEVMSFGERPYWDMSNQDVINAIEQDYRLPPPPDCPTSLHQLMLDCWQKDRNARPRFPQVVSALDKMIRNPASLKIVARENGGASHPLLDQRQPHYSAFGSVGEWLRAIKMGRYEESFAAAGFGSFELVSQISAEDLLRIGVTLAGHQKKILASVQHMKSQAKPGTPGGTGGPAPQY

[15] = biological target: T4, Ephrin type-B receptor 4 (Homo sapiens); conditions: at 1 µM
[16] = biological target: Receptor tyrosine-protein kinase erbB-2 (Homo sapiens) (UniProt P04626); conditions: at 0.1 µM
[17] = biological target: Receptor tyrosine-protein kinase erbB-2 (Homo sapiens) (UniProt P04626); conditions: at 1 µM
[18] = biological target: Receptor tyrosine-protein kinase erbB-4 (Homo sapiens) (UniProt Q15303); conditions: at 0.1 µM
[19] = biological target: Receptor tyrosine-protein kinase erbB-4 (Homo sapiens) (UniProt Q15303); conditions: at 1 µM
[20] = biological target: Tyrosine-protein kinase Fer (Homo sapiens) (UniProt P16591); conditions: at 0.1 µM;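 further: reported figures are averaged percent inhibition of FER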
Sequence of Tyrosine-protein kinase Fer (Homo sapiens) (P16591 whole entry, looked up): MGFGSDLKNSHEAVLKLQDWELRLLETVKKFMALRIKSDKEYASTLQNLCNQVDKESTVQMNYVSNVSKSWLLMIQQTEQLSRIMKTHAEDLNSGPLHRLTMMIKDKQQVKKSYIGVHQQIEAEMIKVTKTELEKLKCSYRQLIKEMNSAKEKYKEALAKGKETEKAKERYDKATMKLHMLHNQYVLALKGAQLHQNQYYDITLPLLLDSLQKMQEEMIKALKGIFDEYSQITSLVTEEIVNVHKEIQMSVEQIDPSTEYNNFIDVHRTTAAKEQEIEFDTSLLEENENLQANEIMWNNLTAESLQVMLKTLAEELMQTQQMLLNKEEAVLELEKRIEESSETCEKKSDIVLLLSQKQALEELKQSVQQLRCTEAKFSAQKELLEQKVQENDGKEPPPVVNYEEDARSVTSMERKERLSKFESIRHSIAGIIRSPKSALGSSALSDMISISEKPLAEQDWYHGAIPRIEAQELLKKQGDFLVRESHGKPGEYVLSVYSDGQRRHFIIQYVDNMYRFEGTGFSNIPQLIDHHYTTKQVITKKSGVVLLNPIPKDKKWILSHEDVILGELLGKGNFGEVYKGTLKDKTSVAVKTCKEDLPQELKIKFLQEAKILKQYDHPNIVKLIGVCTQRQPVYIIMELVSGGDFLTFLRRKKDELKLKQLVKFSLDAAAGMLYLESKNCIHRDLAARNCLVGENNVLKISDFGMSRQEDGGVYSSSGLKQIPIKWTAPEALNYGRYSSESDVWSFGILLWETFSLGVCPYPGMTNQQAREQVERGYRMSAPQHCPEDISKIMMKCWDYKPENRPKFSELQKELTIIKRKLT

Sequence of Ephrin type-A receptor 2 (Homo sapiens) (P29317 whole entry): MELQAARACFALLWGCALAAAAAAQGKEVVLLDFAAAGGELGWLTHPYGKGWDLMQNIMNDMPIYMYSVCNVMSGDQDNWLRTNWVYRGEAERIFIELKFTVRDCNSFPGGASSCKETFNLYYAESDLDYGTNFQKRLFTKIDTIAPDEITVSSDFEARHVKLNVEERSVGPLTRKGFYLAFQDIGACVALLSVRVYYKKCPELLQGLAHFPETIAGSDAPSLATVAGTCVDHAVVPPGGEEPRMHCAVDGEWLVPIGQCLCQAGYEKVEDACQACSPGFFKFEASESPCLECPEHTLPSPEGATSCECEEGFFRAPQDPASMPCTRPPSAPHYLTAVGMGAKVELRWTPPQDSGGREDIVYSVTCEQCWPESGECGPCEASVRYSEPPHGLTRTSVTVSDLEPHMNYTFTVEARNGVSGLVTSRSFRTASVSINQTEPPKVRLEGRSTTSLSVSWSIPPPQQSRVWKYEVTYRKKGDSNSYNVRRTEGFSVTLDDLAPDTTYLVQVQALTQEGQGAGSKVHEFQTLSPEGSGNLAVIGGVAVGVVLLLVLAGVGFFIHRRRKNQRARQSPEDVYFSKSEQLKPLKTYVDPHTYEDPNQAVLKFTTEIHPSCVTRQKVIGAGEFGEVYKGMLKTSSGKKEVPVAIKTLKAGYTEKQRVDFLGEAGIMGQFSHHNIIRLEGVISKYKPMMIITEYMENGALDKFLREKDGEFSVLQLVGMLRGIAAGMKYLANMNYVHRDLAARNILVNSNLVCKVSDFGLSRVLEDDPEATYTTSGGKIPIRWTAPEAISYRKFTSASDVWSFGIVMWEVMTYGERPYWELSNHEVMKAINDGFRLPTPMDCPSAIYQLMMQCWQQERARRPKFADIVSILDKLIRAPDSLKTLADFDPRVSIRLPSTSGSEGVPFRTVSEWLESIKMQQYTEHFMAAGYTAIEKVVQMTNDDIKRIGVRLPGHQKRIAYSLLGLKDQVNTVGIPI
Sequence of Receptor tyrosine-protein kinase erbB-2 (Homo sapiens) (P04626 whole entry): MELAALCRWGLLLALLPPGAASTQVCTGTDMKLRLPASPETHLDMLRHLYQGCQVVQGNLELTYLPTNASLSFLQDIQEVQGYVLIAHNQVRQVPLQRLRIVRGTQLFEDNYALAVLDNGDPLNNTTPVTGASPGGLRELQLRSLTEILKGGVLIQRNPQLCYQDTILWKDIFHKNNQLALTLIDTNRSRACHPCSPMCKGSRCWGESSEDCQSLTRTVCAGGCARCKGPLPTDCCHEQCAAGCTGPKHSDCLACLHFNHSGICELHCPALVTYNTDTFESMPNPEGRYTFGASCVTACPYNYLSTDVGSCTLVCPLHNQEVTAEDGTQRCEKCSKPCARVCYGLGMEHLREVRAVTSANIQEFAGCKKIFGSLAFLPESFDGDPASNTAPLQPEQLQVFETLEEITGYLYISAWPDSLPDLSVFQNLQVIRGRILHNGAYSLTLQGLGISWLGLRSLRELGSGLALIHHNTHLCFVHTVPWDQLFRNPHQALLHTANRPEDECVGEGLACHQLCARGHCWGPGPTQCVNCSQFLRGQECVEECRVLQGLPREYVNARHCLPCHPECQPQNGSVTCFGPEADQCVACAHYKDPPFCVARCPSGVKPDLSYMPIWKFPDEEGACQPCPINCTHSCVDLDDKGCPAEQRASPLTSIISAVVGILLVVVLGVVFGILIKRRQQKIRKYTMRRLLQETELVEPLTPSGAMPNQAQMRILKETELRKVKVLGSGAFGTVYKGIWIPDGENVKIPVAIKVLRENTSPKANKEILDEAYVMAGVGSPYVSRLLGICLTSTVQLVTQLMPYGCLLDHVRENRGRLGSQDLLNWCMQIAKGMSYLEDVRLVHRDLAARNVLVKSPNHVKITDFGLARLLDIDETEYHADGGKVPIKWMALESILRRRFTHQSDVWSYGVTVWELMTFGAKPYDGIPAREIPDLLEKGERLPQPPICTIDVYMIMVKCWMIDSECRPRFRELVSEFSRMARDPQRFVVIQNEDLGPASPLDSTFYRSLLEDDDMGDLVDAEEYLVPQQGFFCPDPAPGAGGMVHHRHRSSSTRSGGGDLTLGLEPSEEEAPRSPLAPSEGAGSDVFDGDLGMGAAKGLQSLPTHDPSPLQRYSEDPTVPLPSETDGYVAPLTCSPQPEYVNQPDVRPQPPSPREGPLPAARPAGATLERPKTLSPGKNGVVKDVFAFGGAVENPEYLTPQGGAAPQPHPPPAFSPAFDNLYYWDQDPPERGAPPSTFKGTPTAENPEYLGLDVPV
Sequence of Ephrin type-A receptor 4 (Homo sapiens) (P54764 whole entry): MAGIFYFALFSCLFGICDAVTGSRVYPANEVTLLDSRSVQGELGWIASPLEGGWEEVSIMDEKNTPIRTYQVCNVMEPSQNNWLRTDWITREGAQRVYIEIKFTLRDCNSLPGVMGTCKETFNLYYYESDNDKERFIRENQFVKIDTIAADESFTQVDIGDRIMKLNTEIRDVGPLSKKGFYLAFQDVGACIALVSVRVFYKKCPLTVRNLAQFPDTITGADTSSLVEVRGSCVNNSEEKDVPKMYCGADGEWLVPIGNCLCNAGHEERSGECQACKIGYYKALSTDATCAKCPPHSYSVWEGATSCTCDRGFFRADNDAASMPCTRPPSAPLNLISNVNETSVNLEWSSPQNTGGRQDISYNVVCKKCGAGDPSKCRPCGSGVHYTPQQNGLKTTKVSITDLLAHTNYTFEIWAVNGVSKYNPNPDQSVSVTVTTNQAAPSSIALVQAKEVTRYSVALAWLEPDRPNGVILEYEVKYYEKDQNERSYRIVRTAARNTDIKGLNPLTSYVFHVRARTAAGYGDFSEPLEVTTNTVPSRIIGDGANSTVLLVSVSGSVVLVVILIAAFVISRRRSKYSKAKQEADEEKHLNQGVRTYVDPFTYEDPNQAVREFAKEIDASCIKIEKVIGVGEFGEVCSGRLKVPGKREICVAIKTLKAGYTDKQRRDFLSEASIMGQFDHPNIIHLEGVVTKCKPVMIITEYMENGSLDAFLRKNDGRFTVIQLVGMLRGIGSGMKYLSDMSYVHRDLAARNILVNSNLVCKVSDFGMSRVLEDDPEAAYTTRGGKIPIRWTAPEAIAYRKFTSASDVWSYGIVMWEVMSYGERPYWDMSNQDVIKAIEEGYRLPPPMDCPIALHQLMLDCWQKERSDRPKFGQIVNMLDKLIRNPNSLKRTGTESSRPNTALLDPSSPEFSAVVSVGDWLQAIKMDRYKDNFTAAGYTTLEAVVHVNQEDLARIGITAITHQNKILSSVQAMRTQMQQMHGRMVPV

Compound | inhibition [1] | inhibition [2] | inhibition [3] | inhibition [4] | inhibition [5] | inhibition [6] | inhibition [7] | inhibition [8] | inhibition [9] | inhibition [10] | inhibition [11] | inhibition [12] | inhibition [13] | inhibition [14] | inhibition [15] | inhibition [16] | inhibition [17] | inhibition [18] | inhibition [19] | inhibition [20]
CCn1c(-c2nonc2N)nc2c(C#CC(C)(C)O)ncc(OC[C@@H]3CCCN3)c21 | -0.11% | 4.31% | -0.19% | 1.83% | 0.02% | 0.32% | -1.12% | -0.1% | 2.58% | -7.23% | -3.01% | -0.27% | 0.62% | -1.76% | 1.1% | 0.95% | 3.51% | 1.3% | 7.9% | -1.38%
COc1cc2c(cc1Nc1nc(Nc3ccsc3C(N)=O)c3cc[nH]c3n1)N(C(=O)CN(C)C)CCC2 | 55% | 29.8% | 77.5% | 1.21% | -1.44% | 1.88% | -0.28% | 0.13% | 4.13% | -6.85% | 5.1% | 0.25% | 1.02% | -2.11% | 1.55% | -0.5% | 1.76% | 8.03% | 35.3% | 79.7%
CCn1c(-c2nonc2N)nc2c(C#CC(C)(C)O)ncc(OCC3CCNCC3)c21 | 3.59% | 2.99% | 3.17% | -2.64% | -3.81% | -0.49% | -1.92% | 7.43% | 7.66% | 1.63% | 7.37% | -0.37% | -1.35% | -3.5% | -2.94% | 1.27% | 5.1% | 2.93% | 3.14% | 2.18%
CCn1c(-c2nonc2N)nc2c(C#CC(C)(C)O)nc(O[C@@H](CN)c3ccccc3)cc21 | -1.37% | 0.5% | -1.45% | -2.73% | -4.53% | -1.47% | -0.7% | -1.14% | -4.76% | -2.94% | – | 1.57% | -3.07% | -0.46% | 1.16% | -2.68% | -2.4% | 1.38% | 3.97% | 3.77%
Cc1cc(-c2ccco2)cc(C)c1/C=C/c1cncc(-c2nn[nH]n2)c1 | 1.13% | -2.33% | 0.17% | 1.36% | 1.78% | -0.31% | 0.86% | 1.64% | 3.95% | -9.41% | 3.46% | 0.39% | 4.16% | 0.18% | 2.02% | 3.01% | 3.5% | 2.03% | 15.7% | 4.17%
COc1cccc(COc2cc(-n3cnc4ccccc43)sc2C(N)=O)c1 | -0.01% | -1.88% | -1.62% | 1.52% | 1.85% | 2.67% | -0.49% | -0.79% | 3.39% | -2.9% | 0.89% | 0.5% | 2.27% | -2.06% | 1.33% | 2.53% | 2.65% | 1.74% | 13.2% | -2.66%
NS(=O)(=O)c1ccc(N/C=C2\C(=O)Nc3ccc4ncsc4c32)cc1 | 0.85% | 4.07% | 3.15% | 1.01% | 1.66% | 3.37% | 6.86% | 8.05% | 22.4% | 9.09% | 18.1% | 2.97% | 4.36% | 0.08% | 8.11% | 2.78% | 5.6% | 8.52% | 10.8% | 0.16%
